Only some compounds are listed: those with a hit (about 2% of all), similar ones and a draw of the others.
KCNH2 WT inh: qHTS for Inhibitors of KCHN2 3.1: Wildtype qHTS; Voltage-gated inwardly rectifying potassium channel KCNH2 (Homo sapiens), Q12809; U2OS, BacMam KCNH2, thallium flux FluxOr; hits give low values; activity change, % at 1.84 µM; actives 0.37% (n = 340,000); AID 720551, 2013;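 active = maximum activity change below -70%; inconclusive = maximum activity change between -70% and -50%; inactive = maximum activity change above -50%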
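U2OS cells were transduced with wild-type KCNH2 virus (2.03 x 10^8 / mL) for 4 h at room temperature, then cultured overnight at 37 C. Thallium flux was read with FluxOr dye. Rate constants were normalized to DMSO controls.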
Six1-Eya2 inh: qHTS Assay for Inhibitors of the Six1/Eya2 Interaction; actives 0.56% (n = 360,000); AlphaScreen GST-Six1/His-Eya2 binding, biochemical; hits give low values; activity change, % (concentration not given with the values)
Target sequence (O00167 whole entry, looked up): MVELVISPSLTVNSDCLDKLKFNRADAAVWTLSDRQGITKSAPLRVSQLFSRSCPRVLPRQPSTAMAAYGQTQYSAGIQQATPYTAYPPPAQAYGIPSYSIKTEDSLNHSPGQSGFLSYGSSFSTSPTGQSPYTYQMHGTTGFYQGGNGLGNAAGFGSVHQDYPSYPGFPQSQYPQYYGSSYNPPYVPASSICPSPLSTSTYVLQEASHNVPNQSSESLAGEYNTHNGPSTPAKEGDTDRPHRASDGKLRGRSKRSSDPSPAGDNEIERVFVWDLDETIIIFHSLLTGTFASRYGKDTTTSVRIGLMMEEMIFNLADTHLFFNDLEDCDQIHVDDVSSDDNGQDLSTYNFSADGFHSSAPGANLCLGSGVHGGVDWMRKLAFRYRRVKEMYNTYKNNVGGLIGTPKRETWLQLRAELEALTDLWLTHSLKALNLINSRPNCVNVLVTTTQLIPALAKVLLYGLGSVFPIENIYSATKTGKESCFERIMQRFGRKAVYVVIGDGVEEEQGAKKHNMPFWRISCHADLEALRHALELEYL
Target sequence (Q15475 whole entry, looked up): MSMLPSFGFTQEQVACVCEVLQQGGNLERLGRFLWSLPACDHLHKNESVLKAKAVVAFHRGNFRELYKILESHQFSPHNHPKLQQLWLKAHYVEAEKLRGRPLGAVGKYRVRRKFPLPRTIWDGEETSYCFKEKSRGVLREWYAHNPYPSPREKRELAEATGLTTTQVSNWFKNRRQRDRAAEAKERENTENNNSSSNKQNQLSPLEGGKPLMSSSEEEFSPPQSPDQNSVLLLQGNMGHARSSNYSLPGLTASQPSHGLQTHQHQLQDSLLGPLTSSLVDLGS
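AlphaScreen luminescence read after one hour at 37 °C in darkness. Pin-transferred compounds met GST-Six1 and His-Eya2 protein (5X stock 250 nM/500 nM) plus glutathione donor and Ni-chelate acceptor beads (5X, 50 ug/mL).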
KCNH2 3.1 inh: qHTS for Inhibitors of KCHN2 3.1: Mutant qHTS. AID 720553, 2013. U2OS KCNH2 3.1, thallium flux FluxOr; hits give low values. Potassium voltage-gated channel subfamily H member 2, brain isoform KCNH2 3.1 (human). activity change, % (tested at about 1.8 µM). actives 0.95% (n = 340,000);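 active = maximum activity change below -70%; inconclusive = maximum activity change from -70% to -50%; inactive = maximum activity change above -50%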;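 note: thallium influx rate constant from kinetic fluorescence after stimulation buffer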
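Normalized rate constant (relative to positive and negative DMSO controls) derived from a 2 min kinetic fluorescence read after stimulation; U2OS cells expressing the 3.1 isoform via virus at 1.77 x 10^8 /mL.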
CtBP-E1A inh: qHTS Assay for Inhibitors of the CtBP/E1A Interaction. AlphaScreen GST-E1A/His-CtBP binding, 1536-well; hits give low values. activity change, % (concentration not given with the values). actives 0.49% (n = 340,000)
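In 5 uL wells, 23 nL compound meets equimolar GST-E1A and His-CtBP (5X stock 125 nM each) for 2 h, 37 °C. Beads (5X, 50 ug/mL) then 1 h, 37 °C, dark.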
JMJD2E inh: qHTS Assay for Inhibitors of Human Jumonji Domain Containing 2E (JMJD2E); JMJD2E catalytic domain, FDH-coupled NADH fluorescence (FDH is formaldehyde dehydrogenase); Potency, µM (top dose mostly 57.1 µM), for the others: at the top dose activity change, negative = inhibition, most hits filed as inhibitors; actives 1.6% (n = 230,000); active = well fitted inhibition curve with a large enough effect, not every such curve was filed as active; inconclusive = small, poorly fitted or top-dose-only effect, or another doubt; inactive = no such curve, though single readings can be large or run the other way;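 note: potency is the fitted concentration of half-maximal effect; 0% = wells with enzyme and -100% = buffer wells without enzyme; nearly all actives have a fitted effect of over 50% in size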
The depositor's hits bear a star; ? = inconclusive; · = no result given. Cut-off read from the data, not from the text of the source, unless noted: active = activity change below about -65%; inconclusive = mostly about -30% to -63%; inactive = weaker than that. Unless noted, % is set by controls: 0 for no effect and ±100 for the full control effect.

SMILES	KCNH2 WT inh	Six1-Eya2 inh	KCNH2 3.1 inh	CtBP-E1A inh	JMJD2E inh
CCn1cc(C(=O)N2CCN(c3ccc(F)cc3)CC2)c2cc(OC)c(OC)cc2c1=O	31	2	-3	-2	2%
O=S(=O)(NCCN1CCCC1)c1cccc2cccnc12	-10	8	-5	-18	-2%
Cc1ccccc1-c1nc(SCc2cccnc2)c2c(=O)n(C)c(=O)n(C)c2n1	-256*	-11	-5	0	6%
CCOC(=O)C1(CCOc2ccccc2)CCN(Cc2ccc(OC)cc2)CC1	-98*	0	-120*	-18	·
CN(C)c1ccc(C=NC(CO)C(O)c2ccc([N+](=O)[O-])cc2)cc1 (stereo unspecified)	-6	6	0	-2	58%
CCCc1cc(=O)[nH]c(SC/C=C/c2ccccc2)n1	-14	-10	-3	1	·
O=C(NCc1cccnc1)c1ccc(S(=O)(=O)N2CCOCC2)cc1	6	-3	-11	13	11%
Cc1nn(-c2nc3ccccc3[nH]2)c(=O)c2ccccc12	-8	-3	2	-4	-2%
Cc1cccc(NC(=O)CCC(=O)N/N=C/c2ccncc2)c1	-7	16	-5	26	-16%
CN(C)c1cc(-c2ccc(Cl)cc2)oc(=O)c1Cl	7	-1	-2	-1	-16%
Cc1cc(C)n(-c2ccc(C(=O)NCc3ccc(F)cc3)cc2)n1	-3	4	10	5	2%
COc1ccccc1C(=O)N1CCc2ccccc21	-10	4	-73*	5	8%
C=CC[C@H](CC(=O)N[C@H](CO)Cc1ccccc1)C(=O)N[C@@H](COC(=O)[C@@H](CC=C)Cc1ccc(F)cc1)Cc1c[nH]c2ccccc12	-6	4	-80*	-4	·
COC(=O)c1oc2ccccc2c1NC(=O)/C=C/C(=O)O	-10	-2	-74*	6	-29%
CCCn1c(N)c(C(=O)CN2CCN(S(=O)(=O)c3cccc(Cl)c3)CC2)c(=O)[nH]c1=O	?	0	-73*	11	·
CC(=O)c1ccc(N2CCN(c3ccc(C(F)(F)F)cn3)CC2)cc1	-139*	-6	-200*	29	-25%
CCOc1ccc(Br)cc1CNc1ccc2c(c1)OCCO2	0	-77*	-22	?	-21%
Cc1ccc2nc(SCC(=O)N(C)C3CCS(=O)(=O)C3)[nH]c2c1 (stereo unspecified)	0	-11	-198*	-8	·
C=CCn1c(SCC(=O)N2CCN(C(=O)c3ccco3)CC2)nc2sc(CC)cc2c1=O	-109*	-2	?	-6	-1%
CCN(CC(=O)Nc1ccccc1C(F)(F)F)C(=O)C1CC(=O)N(Cc2ccccc2)C1 (stereo unspecified)	5	-86*	6	-2	·
CCc1ccc(-n2nnnc2SCC(=O)NNC(=O)c2ccco2)cc1	2	0	-47	9	-2%
CCOC(=O)c1c(C)[nH]c(C)c1S(=O)(=O)NCC1CCN(Cc2ccc(C)cc2)CC1	27	-5	-28	-3	·
CCOC(=O)C1(CCOc2ccccc2)CCN(CC2CC2)CC1	13	4	-20	0	·
COC(=O)c1ccc(CSc2nnc(-c3ccncc3)n2Cc2ccccc2)o1	-199*	-11	-173*	-4	-2%
CC1CCC(n2c(=S)[nH]c3ccccc3c2=O)CC1 (stereo unspecified)	-24	3	6	2	-4%
Oc1cc2c(cc1O)[C@@H](c1ccccc1)CNCC2	17	-6	-8	1	13%

Screening results (PubChem BioAssay)
